{"source": "PubChem BioAssay AID1159580", "about": "(chemical genetic matrix, 2015)", "assay": "chemical genetic growth profiling, strain panel (AID 1159580);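 note: tested at 20 µM; growth read once vehicle control cultures reached saturation at 30 °C; 1 = growth at the plate median or of vehicle wells; lower values mean less growth of the strain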", "details": "growth OD", "note": "About 2,000 (36%) of roughly 5,500 compounds were called active. Inconclusive results (about 18%) are left out. The list shows a part of the results. Unmarked numbers belong to inactive results. Cut-off read from the data, not from the text of the source: active = normalized growth mostly below about 0.91 (no sharp cut-off); inconclusive = no clear call, values can overlap the other calls; inactive = mostly above about 0.92."}
{"smiles": "CC(C)=CCCC1(C)C=Cc2c(O)c3c(c(CC=C(C)C)c2O1)OC12C(=CC4CC1C(C)(C)OC2(C/C=C(/C)C(=O)O)C4=O)C3=O", "note": "(stereo not drawn)", "values": [{"measurement": "normalized growth", "setting": "S. cerevisiae deletion strains, locus YJL187C, strain SWE1, active compounds read low", "result": "0.851 (active)"}, {"measurement": "normalized growth", "setting": "S. cerevisiae deletion strains, locus YJR043C, strain POL32, active compounds read low", "result": "0.821 (active)"}, {"measurement": "normalized growth", "setting": "S. cerevisiae deletion strains, locus YJR066W, strain TOR1, active compounds read low", "result": 0.825}, {"measurement": "normalized growth", "setting": "S. cerevisiae deletion strains, locus YKL009W, strain mrt4, active compounds read low", "result": 0.965}, {"measurement": "normalized growth", "setting": "S. cerevisiae deletion strains, locus YKL068W, active compounds read low", "result": 0.943}, {"measurement": "normalized growth", "setting": "S. cerevisiae deletion strains, locus YKL085W, strain MDH1 (second series), active compounds read low", "result": "0.925 (active)"}, {"measurement": "normalized growth", "setting": "S. cerevisiae deletion strains, locus YKL085W, strain MDH1, active compounds read low", "result": "0.925 (active)"}, {"measurement": "normalized growth", "setting": "S. cerevisiae deletion strains, locus YKL160W, strain elf1, active compounds read low", "result": "0.842 (active)"}, {"measurement": "normalized growth", "setting": "S. cerevisiae deletion strains, locus YKR001C, strain vps1, active compounds read low", "result": "0.628 (active)"}, {"measurement": "normalized growth", "setting": "S. cerevisiae deletion strains, locus YKR026C, strain gcn3, active compounds read low", "result": 0.973}, {"measurement": "normalized growth", "setting": "S. cerevisiae deletion strains, locus YKR091W, strain srl3, active compounds read low", "result": 0.96}, {"measurement": "normalized growth", "setting": "S. cerevisiae deletion strains, locus YLL001W, strain dnm1, active compounds read low", "result": "0.881 (active)"}, {"measurement": "normalized growth", "setting": "S. cerevisiae deletion strains, locus YLL026W, active compounds read low", "result": "0.888 (active)"}, {"measurement": "normalized growth", "setting": "S. cerevisiae deletion strains, locus YLL041C, strain sdh2, active compounds read low", "result": 0.958}, {"measurement": "normalized growth", "setting": "S. cerevisiae deletion strains, locus YLR027C, strain aat2, active compounds read low", "result": "0.827 (active)"}, {"measurement": "normalized growth", "setting": "S. cerevisiae deletion strains, locus YLR039C, strain RIC1, active compounds read low", "result": 0.873}, {"measurement": "normalized growth", "setting": "S. cerevisiae deletion strains, locus YLR058C, strain SHM2, active compounds read low", "result": "0.884 (active)"}, {"measurement": "normalized growth", "setting": "S. cerevisiae deletion strains, locus YLR102C, strain apc9, active compounds read low", "result": 0.97}, {"measurement": "normalized growth", "setting": "S. cerevisiae deletion strains, locus YLR113W, strain HOG1, active compounds read low", "result": "0.685 (active)"}, {"measurement": "normalized growth", "setting": "S. cerevisiae deletion strains, locus YLR221C, strain rsa3, active compounds read low", "result": "0.871 (active)"}, {"measurement": "normalized growth", "setting": "S. cerevisiae deletion strains, locus YLR258W, strain gsy2, active compounds read low", "result": "0.861 (active)"}, {"measurement": "normalized growth", "setting": "S. cerevisiae deletion strains, locus YLR262C, strain YPT6 (second series), active compounds read low", "result": "0.685 (active)"}, {"measurement": "normalized growth", "setting": "S. cerevisiae deletion strains, locus YLR262C, strain YPT6, active compounds read low", "result": 0.783}, {"measurement": "normalized growth", "setting": "S. cerevisiae deletion strains, locus YLR268W, strain sec22, active compounds read low", "result": "0.84 (active)"}, {"measurement": "normalized growth", "setting": "S. cerevisiae deletion strains, locus YLR320W, strain mms22, active compounds read low", "result": "0.732 (active)"}, {"measurement": "normalized growth", "setting": "S. cerevisiae deletion strains, locus YLR330W, strain CHS5, active compounds read low", "result": "0.756 (active)"}, {"measurement": "normalized growth", "setting": "S. cerevisiae deletion strains, locus YLR342W, strain FKS1 (second series), active compounds read low", "result": "0.703 (active)"}, {"measurement": "normalized growth", "setting": "S. cerevisiae deletion strains, locus YLR342W, strain FKS1, active compounds read low", "result": "0.854 (active)"}, {"measurement": "normalized growth", "setting": "S. cerevisiae deletion strains, locus YLR357W, strain rsc2, active compounds read low", "result": 1.02}, {"measurement": "normalized growth", "setting": "S. cerevisiae deletion strains, locus YLR370C, strain arc18, active compounds read low", "result": 0.984}, {"measurement": "normalized growth", "setting": "S. cerevisiae deletion strains, locus YLR371W, strain rom2, active compounds read low", "result": 0.955}, {"measurement": "normalized growth", "setting": "S. cerevisiae deletion strains, locus YLR384C, strain iki3, active compounds read low", "result": 0.989}, {"measurement": "normalized growth", "setting": "S. cerevisiae deletion strains, locus YLR418C, strain cdc73, active compounds read low", "result": "0.487 (active)"}, {"measurement": "normalized growth", "setting": "S. cerevisiae deletion strains, locus YML016C, strain PPZ1, active compounds read low", "result": 0.963}, {"measurement": "normalized growth", "setting": "S. cerevisiae deletion strains, locus YML032C, strain rad52, active compounds read low", "result": "0.879 (active)"}, {"measurement": "normalized growth", "setting": "S. cerevisiae deletion strains, locus YML120C, strain ndi1, active compounds read low", "result": "0.855 (active)"}, {"measurement": "normalized growth", "setting": "S. cerevisiae deletion strains, locus YML124C, strain tub3, active compounds read low", "result": 0.979}, {"measurement": "normalized growth", "setting": "S. cerevisiae deletion strains, locus YMR058W, strain fet3, active compounds read low", "result": "0.507 (active)"}, {"measurement": "normalized growth", "setting": "S. cerevisiae deletion strains, locus YMR078C, strain ctf18, active compounds read low", "result": 0.98}, {"measurement": "normalized growth", "setting": "S. cerevisiae deletion strains, locus YMR125W, strain sto1, active compounds read low", "result": 0.938}, {"measurement": "normalized growth", "setting": "S. cerevisiae deletion strains, locus YMR129W, active compounds read low", "result": 0.951}, {"measurement": "normalized growth", "setting": "S. cerevisiae deletion strains, locus YMR205C, strain PFK2, active compounds read low", "result": "0.623 (active)"}, {"measurement": "normalized growth", "setting": "S. cerevisiae deletion strains, locus YMR223W, strain ubp8, active compounds read low", "result": "0.853 (active)"}, {"measurement": "normalized growth", "setting": "S. cerevisiae deletion strains, locus YMR231W, strain pep5, active compounds read low", "result": "0.911 (active)"}, {"measurement": "normalized growth", "setting": "S. cerevisiae deletion strains, locus YMR263W, strain SAP30, active compounds read low", "result": 0.947}, {"measurement": "normalized growth", "setting": "S. cerevisiae deletion strains, locus YMR307W, strain GAS1, active compounds read low", "result": "0.571 (active)"}, {"measurement": "normalized growth", "setting": "S. cerevisiae deletion strains, locus YNL067W, strain RPL9B, active compounds read low", "result": 0.93}, {"measurement": "normalized growth", "setting": "S. cerevisiae deletion strains, locus YNL071W, strain lat1, active compounds read low", "result": "0.324 (active)"}, {"measurement": "normalized growth", "setting": "S. cerevisiae deletion strains, locus YNL153C, strain GIM3, active compounds read low", "result": 0.923}, {"measurement": "normalized growth", "setting": "S. cerevisiae deletion strains, locus YNL183C, strain NPR1, active compounds read low", "result": "0.8 (active)"}, {"measurement": "normalized growth", "setting": "S. cerevisiae deletion strains, locus YNL209W, strain ssb2, active compounds read low", "result": "0.76 (active)"}, {"measurement": "normalized growth", "setting": "S. cerevisiae deletion strains, locus YNL233W, strain BNI4, active compounds read low", "result": "0.772 (active)"}, {"measurement": "normalized growth", "setting": "S. cerevisiae deletion strains, locus YNL248C, strain rpa49, active compounds read low", "result": 0.976}, {"measurement": "normalized growth", "setting": "S. cerevisiae deletion strains, locus YNL250W, strain rad50, active compounds read low", "result": 0.952}, {"measurement": "normalized growth", "setting": "S. cerevisiae deletion strains, locus YNL271C, strain bni1, active compounds read low", "result": 0.981}, {"measurement": "normalized growth", "setting": "S. cerevisiae deletion strains, locus YNL298W, strain CLA4, active compounds read low", "result": 0.976}, {"measurement": "normalized growth", "setting": "S. cerevisiae deletion strains, locus YNL307C, strain MCK1, active compounds read low", "result": "0.382 (active)"}, {"measurement": "normalized growth", "setting": "S. cerevisiae deletion strains, locus YNL322C, strain KRE1 (second series), active compounds read low", "result": 0.964}, {"measurement": "normalized growth", "setting": "S. cerevisiae deletion strains, locus YNR049C, strain mso1, active compounds read low", "result": 0.978}, {"measurement": "normalized growth", "setting": "S. cerevisiae deletion strains, locus YNR052C, strain pop2, active compounds read low", "result": 0.928}, {"measurement": "normalized growth", "setting": "S. cerevisiae deletion strains, locus YOL012C, strain htz1", "result": 0.349}, {"measurement": "normalized growth", "setting": "S. cerevisiae deletion strains, locus YOL147C, strain pex11, active compounds read low", "result": "0.929 (active)"}, {"measurement": "normalized growth", "setting": "S. cerevisiae deletion strains, locus YOR001W, strain rrp6, active compounds read low", "result": 0.918}, {"measurement": "normalized growth", "setting": "S. cerevisiae deletion strains, locus YOR061W, strain CKA2, active compounds read low", "result": "0.785 (active)"}, {"measurement": "normalized growth", "setting": "S. cerevisiae deletion strains, locus YOR069W, strain VPS5, active compounds read low", "result": 0.975}, {"measurement": "normalized growth", "setting": "S. cerevisiae deletion strains, locus YOR070C, strain gyp1, active compounds read low", "result": "0.796 (active)"}, {"measurement": "normalized growth", "setting": "S. cerevisiae deletion strains, locus YOR080W, strain dia2, active compounds read low", "result": 0.982}, {"measurement": "normalized growth", "setting": "S. cerevisiae deletion strains, locus YOR083W, strain WHI5, active compounds read low", "result": "0.842 (active)"}, {"measurement": "normalized growth", "setting": "S. cerevisiae deletion strains, locus YOR106W, strain vam3, active compounds read low", "result": "0.662 (active)"}, {"measurement": "normalized growth", "setting": "S. cerevisiae deletion strains, locus YOR136W, strain idh2, active compounds read low", "result": 0.958}, {"measurement": "normalized growth", "setting": "S. cerevisiae deletion strains, locus YOR144C, strain elg1, active compounds read low", "result": 0.946}, {"measurement": "normalized growth", "setting": "S. cerevisiae deletion strains, locus YOR184W, strain ser1, active compounds read low", "result": "0.64 (active)"}, {"measurement": "normalized growth", "setting": "S. cerevisiae deletion strains, locus YOR231W, strain MKK1, active compounds read low", "result": 0.884}, {"measurement": "normalized growth", "setting": "S. cerevisiae deletion strains, locus YOR265W, strain rbl2, active compounds read low", "result": "0.886 (active)"}, {"measurement": "normalized growth", "setting": "S. cerevisiae deletion strains, locus YOR270C, strain vph1, active compounds read low", "result": "0.632 (active)"}, {"measurement": "normalized growth", "setting": "S. cerevisiae deletion strains, locus YOR290C, strain snf2, active compounds read low", "result": "0.836 (active)"}, {"measurement": "normalized growth", "setting": "S. cerevisiae deletion strains, locus YOR316C, strain cot1, active compounds read low", "result": 0.97}, {"measurement": "normalized growth", "setting": "S. cerevisiae deletion strains, locus YPL051W, strain arl3, active compounds read low", "result": "0.764 (active)"}, {"measurement": "normalized growth", "setting": "S. cerevisiae deletion strains, locus YPL078C, strain atp4, active compounds read low", "result": "0.885 (active)"}, {"measurement": "normalized growth", "setting": "S. cerevisiae deletion strains, locus YPL106C, strain sse1, active compounds read low", "result": 1.01}, {"measurement": "normalized growth", "setting": "S. cerevisiae deletion strains, locus YPL240C, strain hsp82, active compounds read low", "result": "0.908 (active)"}, {"measurement": "normalized growth", "setting": "S. cerevisiae deletion strains, locus YPL256C, strain CLN2, active compounds read low", "result": "0.816 (active)"}, {"measurement": "normalized growth", "setting": "S. cerevisiae deletion strains, locus YPR119W, strain clb2, active compounds read low", "result": 0.988}, {"measurement": "normalized growth", "setting": "S. cerevisiae deletion strains, locus YPR141C, strain kar3, active compounds read low", "result": 0.982}, {"measurement": "normalized growth", "setting": "S. cerevisiae deletion strains, locus YPR163C, strain tif3, active compounds read low", "result": "0.9 (active)"}, {"measurement": "normalized growth", "setting": "S. cerevisiae deletion strains, locus YPR167C, strain met16, active compounds read low", "result": "0.91 (active)"}, {"measurement": "normalized growth", "setting": "S. cerevisiae deletion strains, strain wtn01, active compounds read low", "result": "0.868 (active)"}, {"measurement": "normalized growth", "setting": "S. cerevisiae strains, strain wild type, active compounds read low", "result": "0.78 (active)"}]}
